# Measurements from PubChem BioAssay (EPA / NIEHS).
# Several values for one entry are separate records, joined by “and”; a condition that tells them apart may be missing. Identical values can stand only once. Records with an inconclusive call do not appear. Activity calls are given as the source filed them. Rule for the calls, unless noted: active = hit-call score of the fitted dose curve at least 0.9, where 1 is the maximum; inconclusive = response in the unintended direction; inactive = score below 0.9.
# Experiments:
# [1] = ATG_M_19_TRANS: Attagene TRANS-FACTORIAL HepG2 Assay for M19 Transcription Factor (Internal Marker) (AID 2282974); conditions: HepG2 Attagene TRANS-FACTORIAL M19 internal marker reporter
# In short: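 Cells: human HepG2, transiently transfected with multiplexed reporter transcription units. Exposure: 24 h. Detection: RT-PCR of reporter mRNA with capillary electrophoresis. Analysis: gain-of-signal vs DMSO.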
# [2] = target: Oxysterols receptor LXR-beta (Homo sapiens) (UniProt P55055); test: ATG_LXRb_TRANS: Attagene TRANS-FACTORIAL HepG2 Assay for human Liver X Receptor beta (LXRb) (AID 2282981); conditions: HepG2 Attagene TRANS GAL4-LXRb reporter, mRNA
# Oxysterols receptor LXR-beta (Homo sapiens), sequence (P55055 whole entry, looked up, the tested form may be a part): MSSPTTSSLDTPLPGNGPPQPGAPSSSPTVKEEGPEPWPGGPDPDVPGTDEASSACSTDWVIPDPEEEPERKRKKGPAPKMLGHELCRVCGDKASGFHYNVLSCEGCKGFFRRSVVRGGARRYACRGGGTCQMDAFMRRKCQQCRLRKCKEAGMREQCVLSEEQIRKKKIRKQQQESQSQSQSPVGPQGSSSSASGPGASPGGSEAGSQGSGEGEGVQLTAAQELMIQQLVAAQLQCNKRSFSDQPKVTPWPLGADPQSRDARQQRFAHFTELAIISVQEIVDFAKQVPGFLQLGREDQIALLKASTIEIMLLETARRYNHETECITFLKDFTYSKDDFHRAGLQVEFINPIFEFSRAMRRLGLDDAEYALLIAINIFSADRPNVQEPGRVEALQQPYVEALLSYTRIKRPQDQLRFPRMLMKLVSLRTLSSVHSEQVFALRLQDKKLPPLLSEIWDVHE
# In short: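 After 24 h chemical treatment of transfected HepG2 cells carrying exogenous NR-Gal4 chimeras, reporter mRNA was quantified by fluorescent RT-PCR and capillary electrophoresis; activity taken as increase over DMSO controls.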
# [3] = target: Hepatocyte nuclear factor 4-alpha (Homo sapiens) (UniProt P41235); test: ATG_HNF4a_TRANS: Attagene TRANS-FACTORIAL HepG2 Assay for human Hepatocyte Nuclear Factor 4 alpha (HNF4a) (AID 2282982); conditions: HepG2 HNF4a transactivation reporter, mRNA readout
# Hepatocyte nuclear factor 4-alpha (Homo sapiens), sequence (P41235 whole entry, looked up, the tested form may be a part): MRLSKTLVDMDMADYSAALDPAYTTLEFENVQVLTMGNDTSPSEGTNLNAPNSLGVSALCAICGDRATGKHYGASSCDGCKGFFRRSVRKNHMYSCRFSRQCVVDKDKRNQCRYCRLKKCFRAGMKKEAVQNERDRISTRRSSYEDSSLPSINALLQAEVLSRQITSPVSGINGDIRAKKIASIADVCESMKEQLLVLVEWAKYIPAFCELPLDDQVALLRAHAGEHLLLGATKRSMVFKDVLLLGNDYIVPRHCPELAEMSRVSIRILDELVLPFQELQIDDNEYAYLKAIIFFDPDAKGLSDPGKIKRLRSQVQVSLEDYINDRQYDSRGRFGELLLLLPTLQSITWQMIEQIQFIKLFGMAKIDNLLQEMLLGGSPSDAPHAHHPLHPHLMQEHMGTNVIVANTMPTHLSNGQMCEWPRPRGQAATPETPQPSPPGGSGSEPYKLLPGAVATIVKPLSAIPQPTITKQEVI
# In short: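 Activity of an exogenous HNF4a–Gal4 fusion scored as induced GAL4-UAS reporter transcripts after 24 h chemical exposure of transfected human HepG2 cells. Read-out via RT-PCR with 6-FAM labelling and capillary electrophoresis; rise over DMSO baseline.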
# [4] = target: human Peroxisome Proliferator-activated Receptor delta (PPARd), PPARD (gene 5467) (UniProt Q03181); test: ATG_PPARd_TRANS: Attagene TRANS-FACTORIAL HepG2 Assay for human Peroxisome Proliferator-activated Receptor delta (PPARd) (AID 2283002)
# human Peroxisome Proliferator-activated Receptor delta (PPARd), PPARD (gene 5467), sequence (Q03181 whole entry, looked up): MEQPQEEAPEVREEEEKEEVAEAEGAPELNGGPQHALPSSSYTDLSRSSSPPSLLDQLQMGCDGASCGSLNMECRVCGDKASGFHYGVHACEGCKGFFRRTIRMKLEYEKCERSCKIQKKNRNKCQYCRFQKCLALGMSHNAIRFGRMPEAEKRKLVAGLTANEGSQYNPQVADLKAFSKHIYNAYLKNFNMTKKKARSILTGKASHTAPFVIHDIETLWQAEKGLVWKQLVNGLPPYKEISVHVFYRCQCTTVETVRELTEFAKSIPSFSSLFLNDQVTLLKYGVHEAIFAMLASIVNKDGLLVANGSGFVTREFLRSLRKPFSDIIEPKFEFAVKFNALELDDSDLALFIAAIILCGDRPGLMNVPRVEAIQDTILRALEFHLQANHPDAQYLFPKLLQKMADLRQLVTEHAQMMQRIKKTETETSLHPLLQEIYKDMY
# In short: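 Cell-based TRANS reporter: HepG2, transient MRTU transfection, 24 h exposure. Readout = reporter mRNA (RT-PCR/CE, 6-FAM). Gain-of-signal fit vs DMSO control.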
# [5] = target: human Retinoid X Receptor beta (RXRb), RXRB (gene 6257) (UniProt P28702); test: ATG_RXRb_TRANS: Attagene TRANS-FACTORIAL HepG2 Assay for human Retinoid X Receptor beta (RXRb) (AID 2283013)
# human Retinoid X Receptor beta (RXRb), RXRB (gene 6257), sequence (P28702 whole entry, looked up, the tested form may be a part): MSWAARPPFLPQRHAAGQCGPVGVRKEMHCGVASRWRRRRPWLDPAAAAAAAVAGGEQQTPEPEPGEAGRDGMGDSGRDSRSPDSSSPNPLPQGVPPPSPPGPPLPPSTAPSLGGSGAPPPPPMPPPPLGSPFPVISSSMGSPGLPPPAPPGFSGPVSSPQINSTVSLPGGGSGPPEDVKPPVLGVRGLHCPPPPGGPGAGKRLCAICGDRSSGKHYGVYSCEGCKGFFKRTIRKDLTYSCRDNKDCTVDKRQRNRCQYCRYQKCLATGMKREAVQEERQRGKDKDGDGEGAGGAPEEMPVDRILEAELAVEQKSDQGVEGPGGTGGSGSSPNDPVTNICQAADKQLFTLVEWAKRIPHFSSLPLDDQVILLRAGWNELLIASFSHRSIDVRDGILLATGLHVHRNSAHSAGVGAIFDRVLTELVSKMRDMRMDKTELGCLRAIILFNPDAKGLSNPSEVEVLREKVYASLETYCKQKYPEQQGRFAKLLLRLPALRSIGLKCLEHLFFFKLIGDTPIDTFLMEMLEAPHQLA
# In short: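 Readout is reporter transcript induction after 24 h dosing. It is measured by RT-PCR of total RNA followed by fluorescent capillary electrophoresis. HepG2 liver cells carry transfected multiple reporter units driven by an exogenous RXRb-Gal4 fusion; activity is relative to DMSO.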
# [6] = target: human Thyroid Receptor alpha (THRa1), THRA (gene 7067) (UniProt P10827); test: ATG_THRa1_TRANS: Attagene TRANS-FACTORIAL HepG2 Assay for human Thyroid Receptor alpha (THRa1) (AID 2283014)
# human Thyroid Receptor alpha (THRa1), THRA (gene 7067), sequence (P10827 whole entry, looked up, the tested form may be a part): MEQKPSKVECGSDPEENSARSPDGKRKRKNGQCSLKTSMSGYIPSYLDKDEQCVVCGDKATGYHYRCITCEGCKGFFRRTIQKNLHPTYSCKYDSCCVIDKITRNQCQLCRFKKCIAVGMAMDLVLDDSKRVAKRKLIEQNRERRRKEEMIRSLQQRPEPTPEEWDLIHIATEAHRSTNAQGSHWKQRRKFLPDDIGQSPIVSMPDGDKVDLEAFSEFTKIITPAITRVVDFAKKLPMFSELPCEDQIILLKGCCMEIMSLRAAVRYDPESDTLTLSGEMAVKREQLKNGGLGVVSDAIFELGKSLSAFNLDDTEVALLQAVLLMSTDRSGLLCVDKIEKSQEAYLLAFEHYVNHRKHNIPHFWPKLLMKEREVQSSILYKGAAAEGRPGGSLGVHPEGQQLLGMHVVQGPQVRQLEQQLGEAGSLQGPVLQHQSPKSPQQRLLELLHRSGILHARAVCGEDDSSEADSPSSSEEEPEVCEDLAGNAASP
# In short: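 HepG2 cells transiently transfected with multiplexed GAL4-UAS reporter units for exogenous chimeric THRa1-Gal4; reporter mRNA measured 24 h after dosing by RT-PCR, 6-FAM labelling, HpaI digestion and capillary electrophoresis. Gain-of-signal fitted versus DMSO baseline.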
# [7] = ACEA_ER_AUC_viability: ACEA Biosciences xCELLigence Real-Time Cell Analysis on Estrogen Receptor Agonism for Viability (AID 2283782);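 note: hit means loss of impedance signal meaning reduced cell growth or viability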
# In short: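 Viability endpoint: reduced impedance area under the curve relative to DMSO, recorded by real-time electrode sensing over ~80 h of continuous exposure. Duplicate plates of T47D in hormone-depleted medium; eight concentrations, 1:4 dilutions, 100 uM maximum.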
# [8] = target: human Peroxisome Proliferator-activated Receptor alpha (PPARa), PPARA (gene 5465) (UniProt Q07869); test: ATG_PPARa_TRANS: Attagene TRANS-FACTORIAL HepG2 Assay for human Peroxisome Proliferator-activated Receptor alpha (PPARa) (AID 2283001);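 for AC50: potency for gain of reporter signal over DMSO so agonist or activator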
# human Peroxisome Proliferator-activated Receptor alpha (PPARa), PPARA (gene 5465), sequence (Q07869 whole entry, looked up, the tested form may be a part): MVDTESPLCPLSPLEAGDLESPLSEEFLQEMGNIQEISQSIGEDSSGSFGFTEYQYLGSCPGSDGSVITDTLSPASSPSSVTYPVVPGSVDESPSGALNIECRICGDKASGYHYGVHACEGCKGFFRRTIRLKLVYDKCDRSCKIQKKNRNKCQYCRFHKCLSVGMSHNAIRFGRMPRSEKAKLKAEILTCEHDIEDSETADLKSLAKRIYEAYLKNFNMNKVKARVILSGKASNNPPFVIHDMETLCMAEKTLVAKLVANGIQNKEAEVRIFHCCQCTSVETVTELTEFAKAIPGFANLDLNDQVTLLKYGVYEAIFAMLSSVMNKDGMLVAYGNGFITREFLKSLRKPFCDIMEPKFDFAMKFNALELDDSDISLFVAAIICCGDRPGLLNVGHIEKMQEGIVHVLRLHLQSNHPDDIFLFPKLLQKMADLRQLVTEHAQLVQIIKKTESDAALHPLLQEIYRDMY
# In short: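 Reporter transcripts quantified by RT-PCR plus capillary electrophoresis after 24 h treatment, fitted upward relative to DMSO. Cells: human HepG2 transiently carrying multiple GAL4-UAS reporter units driven by NR-Gal4 chimeras.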
# [9] = target: human RAR-related Orphan Receptor beta (RORb), RORB (gene 6096) (UniProt Q92753); test: ATG_RORb_TRANS: Attagene TRANS-FACTORIAL HepG2 Assay for human RAR-related Orphan Receptor beta (RORb) (AID 2283010)
# human RAR-related Orphan Receptor beta (RORb), RORB (gene 6096), sequence (Q92753 whole entry, looked up, the tested form may be a part): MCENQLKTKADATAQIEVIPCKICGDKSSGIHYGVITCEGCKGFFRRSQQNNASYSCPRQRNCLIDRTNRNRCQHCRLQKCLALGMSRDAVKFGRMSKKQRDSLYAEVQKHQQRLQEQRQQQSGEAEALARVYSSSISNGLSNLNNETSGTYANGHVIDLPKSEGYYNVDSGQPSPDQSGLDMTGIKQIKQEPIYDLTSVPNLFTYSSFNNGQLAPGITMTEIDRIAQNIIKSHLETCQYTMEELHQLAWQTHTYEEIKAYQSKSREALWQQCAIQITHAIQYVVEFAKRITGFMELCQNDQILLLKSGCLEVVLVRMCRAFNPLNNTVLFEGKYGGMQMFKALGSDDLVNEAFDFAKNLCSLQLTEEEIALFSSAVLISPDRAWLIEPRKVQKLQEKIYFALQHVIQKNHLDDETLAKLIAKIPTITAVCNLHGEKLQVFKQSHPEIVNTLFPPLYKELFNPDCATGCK
# In short: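 Read-out is reporter mRNA induction, quantified by RT-PCR with fluorescent capillary electrophoresis, 24 h post-dose in transiently transfected HepG2 expressing exogenous NR-Gal4 chimera. Activity fitted upward versus DMSO.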
# [10] = CCTE_Harrill_HTTr_Apoptosis_MCF7: CCTE's 6-hour Apoptosis Assessment for the High-Throughput Transcriptomics (HTTr) Platform, in MCF-7 cells cultured in DMEM + 10% fetal bovine serum, Harrill Lab (AID 2284011; active = hit-call score of the fitted dose curve at least 0.9, where 1 is the maximum; inactive = score below 0.9)
# In short: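 MCF-7 cells in DMEM + 10% fetal bovine serum were exposed to chemicals for 6 hours over an eight-point dilution series. Caspase-3/7 activation was imaged by high content imaging with CellEvent Caspase 3/7 Green; bidirectional fitting used DMSO as baseline.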
# [11] = target: Nuclear receptor subfamily 1 group I member 3 (Homo sapiens) (UniProt Q14994); test: ATG_CAR_TRANS: Attagene TRANS-FACTORIAL HepG2 Assay for human Constitutive Androstane Receptor (CAR) (AID 2282969); conditions: HepG2 Attagene TRANS-FACTORIAL CAR reporter;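 note: activators raise reporter mRNA above DMSO so AC50 marks induction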
# Nuclear receptor subfamily 1 group I member 3 (Homo sapiens), sequence (Q14994 whole entry, looked up, the tested form may be a part): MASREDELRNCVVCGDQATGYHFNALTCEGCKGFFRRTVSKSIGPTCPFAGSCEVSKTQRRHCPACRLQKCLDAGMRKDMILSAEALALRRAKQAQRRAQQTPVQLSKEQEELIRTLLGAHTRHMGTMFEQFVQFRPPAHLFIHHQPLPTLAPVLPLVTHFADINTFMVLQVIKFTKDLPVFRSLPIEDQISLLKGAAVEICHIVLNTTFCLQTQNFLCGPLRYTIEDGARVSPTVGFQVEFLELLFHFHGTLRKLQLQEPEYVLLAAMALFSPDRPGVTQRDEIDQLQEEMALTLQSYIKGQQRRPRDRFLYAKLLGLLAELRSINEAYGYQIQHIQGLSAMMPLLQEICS
# In short: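 Signal is reporter mRNA induction relative to DMSO, measured 24 h after dosing by RT-PCR with fluorescent primer extension and capillary electrophoresis. Human HepG2 liver cells carried transiently transfected chimeric NR-Gal4/GAL4-UAS reporter constructs.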
# [12] = TOX21_p53_BLA_p2_viability: Viability Assessment in the Tox21 HCT-116 p53 Agonism Beta-lactamase Assay, Phase 2 (AID 2283591);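 note: compound exposure lasted 16 h at 37 °C; actives lower the ATP signal meaning cytotoxicity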
# In short: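 Cytotoxicity readout: CellTiter-Glo ATP luminescence, 30 min at room temperature, after the beta-lactamase read. Cells were HCT116 exposed 16 h at 37C to compounds pin-transferred at 217-fold dilution from DMSO stocks.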
# [13] = TOX21_p53_BLA_p3_viability: Viability Assessment in the Tox21 HCT-116 p53 Agonism Beta-lactamase Assay, Phase 3 (AID 2283593);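 note: cells exposed to compound for 16 h before reading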
# In short: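 Cellular ATP was quantified by CellTiter-Glo luminescence, read after 30 min at room temperature. Beforehand, HCT116 cells (4000/well) received compound 5 h post-seeding, 217-fold diluted from DMSO, then incubated 16 h at 37C.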
# [14] = TOX21_p53_BLA_p4_viability: Viability Assessment in the Tox21 HCT-116 p53 Agonism Beta-lactamase Assay, Phase 4 (AID 2283597);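 note: hits lower the luminescence signal meaning cytotoxicity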
# In short: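 Cytotoxicity was inferred from loss of CellTiter-Glo luminescence. HCT116 cells had been dosed with compounds after 5 h plating, incubated 16 h at 37C and 5% CO2, and exposed to the CCF4-AM substrate for 2 h.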
# [15] = TOX21_p53_BLA_p5_viability: Viability Assessment in the Tox21 HCT-116 p53 Agonism Beta-lactamase Assay, Phase 5 (AID 2283600)
# In short: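 Luciferase-coupled ATP quantitation of cells treated for 16 h (37C, 5% CO2) with test chemicals delivered in DMSO via a 217-fold dilution; 4000 cells/well; reagent incubated 30 min at room temperature before luminescence reading.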
# [16] = target: Bile acid receptor (Homo sapiens) (UniProt Q96RI1); test: ATG_IR1_CIS: Attagene CIS-FACTORIAL HepG2 Assay for human Nuclear Receptor Subfamily 1 Group H Member 4 (NR1H4), IR1 submotif (AID 2282946; active = hit-call score of the fitted dose curve at least 0.9, where 1 is the maximum; inactive = score below 0.9); conditions: IR1 reporter transcription, actives raise or lower the signal
# Bile acid receptor (Homo sapiens), sequence (Q96RI1 whole entry, looked up): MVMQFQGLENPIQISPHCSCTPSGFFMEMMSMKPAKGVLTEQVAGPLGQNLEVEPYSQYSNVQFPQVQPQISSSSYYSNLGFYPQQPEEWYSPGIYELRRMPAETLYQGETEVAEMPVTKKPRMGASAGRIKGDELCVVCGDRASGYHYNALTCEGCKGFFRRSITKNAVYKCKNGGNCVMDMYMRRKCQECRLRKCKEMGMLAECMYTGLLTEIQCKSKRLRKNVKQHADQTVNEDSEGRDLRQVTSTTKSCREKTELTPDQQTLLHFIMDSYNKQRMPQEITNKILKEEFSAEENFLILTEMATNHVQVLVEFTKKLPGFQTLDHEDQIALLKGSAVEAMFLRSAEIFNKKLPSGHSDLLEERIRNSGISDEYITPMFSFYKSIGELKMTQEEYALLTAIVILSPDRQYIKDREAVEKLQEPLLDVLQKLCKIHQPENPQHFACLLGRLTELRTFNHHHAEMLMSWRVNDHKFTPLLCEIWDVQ
# In short: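 HepG2 cells transiently transfected with multiplexed cis-element reporter units read endogenous transcription factor activity. After 24 h compound exposure, reporter mRNA was quantified by RT-PCR, fluorescent labelling, HpaI digestion and capillary electrophoresis; bidirectional fitting versus DMSO baseline.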
# [17] = target: Oxysterols receptor LXR-alpha (Homo sapiens) (UniProt Q13133); test: ATG_LXRa_TRANS: Attagene TRANS-FACTORIAL HepG2 Assay for human Liver X Receptor alpha (LXRa) (AID 2282980); conditions: HepG2 Attagene TRANS reporter, LXRa transactivation
# Oxysterols receptor LXR-alpha (Homo sapiens), sequence (Q13133 whole entry, looked up, the tested form may be a part): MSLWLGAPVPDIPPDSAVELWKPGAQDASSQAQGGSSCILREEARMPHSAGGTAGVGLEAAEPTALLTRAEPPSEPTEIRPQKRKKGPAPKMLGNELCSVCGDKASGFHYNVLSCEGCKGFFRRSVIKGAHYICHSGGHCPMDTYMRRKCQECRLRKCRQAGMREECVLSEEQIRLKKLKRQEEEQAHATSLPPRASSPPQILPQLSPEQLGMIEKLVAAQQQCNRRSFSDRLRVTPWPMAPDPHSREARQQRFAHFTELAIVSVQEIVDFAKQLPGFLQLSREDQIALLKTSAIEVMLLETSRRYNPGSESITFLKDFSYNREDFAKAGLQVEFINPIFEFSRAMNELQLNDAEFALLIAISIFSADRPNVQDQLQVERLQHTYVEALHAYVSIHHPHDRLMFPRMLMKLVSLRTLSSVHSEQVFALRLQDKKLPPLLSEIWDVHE
# In short: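 HepG2 cells were transiently transfected with multiplexed reporter units driven by chimeric LXRa–GAL4 fusion proteins, then dosed for 24 h. Reporter mRNA was quantified by RT-PCR, fluorescent labelling and capillary electrophoresis; gain of signal fitted against DMSO baseline.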
# [18] = ATG_GAL4_TRANS: Attagene TRANS-FACTORIAL HepG2 Assay for GAL4 (Internal Marker) (AID 2282976); conditions: HepG2 Attagene TRANS GAL4 internal marker reporter
# In short: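 HepG2 cells transiently transfected with multiplexed GAL4-UAS reporter constructs were dosed for 24 h. Reporter mRNA was measured by RT-PCR, 6-FAM primer extension, HpaI digestion and capillary electrophoresis, and gain of signal was fitted relative to DMSO.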
# [19] = target: Retinoic acid receptor alpha (Homo sapiens) (UniProt P10276); test: ATG_DR5_RAR_CIS: Attagene CIS-FACTORIAL HepG2 Assay for human Retinoic Acid Receptor Alpha (RARE), DR5 submotif (AID 2282934; active = hit-call score of the fitted dose curve at least 0.9, where 1 is the maximum; inactive = score below 0.9;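 for AC50: reporter responds to endogenous RAR alpha beta and gamma in HepG2 not RARA alone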); conditions: HepG2 Attagene cis-factorial RARE DR5 reporter, mRNA; actives raise or lower the signal
# In short: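 HepG2, transient cis-reporter transfection, 24 h exposure. mRNA readout: RT-PCR, FAM label, HpaI cut, capillary electrophoresis. DMSO baseline, gain/loss fitting.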
# [20] = target: human Vitamin D Receptor (VDR), VDR (gene 7421) (UniProt P11473); test: ATG_VDR_TRANS: Attagene TRANS-FACTORIAL HepG2 Assay for human Vitamin D Receptor (VDR) (AID 2283022)
# In short: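 HepG2 cells were transiently transfected with multiple GAL4-UAS reporter units, so signal reflects exogenous chimeric receptor-Gal4 activity. After 24 h compound exposure, reporter mRNA was measured by RT-PCR, fluorescent labelling and capillary electrophoresis, fitted for gain of signal versus DMSO.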
structure (smiles),measurement,setting,value
O=S(=O)(O)OOS(=O)(=O)O,outcome,[1],inactive
same,outcome,[2],inactive
same,outcome,[3],inactive
same,outcome,[4],inactive
same,outcome,[5],inactive
same,outcome,[6],inactive
same,outcome,[7],inactive
C[N+](C)(C)CC(=O)[O-],outcome,[8],inactive
same,outcome,[4],inactive
same,outcome,[9],inactive
same,outcome,[5],inactive
same,outcome,[6],inactive
same,outcome,[10],inactive
O=C1C=CC(=O)C=C1,outcome,[11],inactive
same,outcome,[2],inactive
same,outcome,[3],inactive
same,outcome,[8],inactive
same,outcome,[9],inactive
same,outcome,[6],inactive
same,outcome,[12],inactive
same,AC50,[13],72.3 µM (active) and 76.5 µM (active)
same,outcome,[14],inactive
same,outcome,[15],inactive
same,AC50,[7],73.5 µM (active)
same,outcome,[10],inactive
CC(Cc1ccc(C(C)(C)C)cc1)CN1C[C@@H](C)O[C@@H](C)C1 (some centres undefined),outcome,[16],inactive
same,outcome,[11],inactive
same,outcome,[1],inactive
same,outcome,[17],inactive
same,outcome,[2],inactive
same,outcome,[3],inactive
same,outcome,[8],inactive
same,outcome,[9],inactive
same,outcome,[5],inactive
same,outcome,[6],inactive
same,outcome,[12],inactive
same,AC50,[13],46.1 µM (active)
same,outcome,[14],inactive
same,outcome,[15],inactive
same,AC50,[7],89.5 µM (active)
same,outcome,[10],inactive
O=[N+]([O-])c1cc(C(F)(F)F)c(Cl)c([N+](=O)[O-])c1Cl,outcome,[16],inactive
same,outcome,[17],inactive
same,outcome,[2],inactive
same,AC50,[3],11.1 µM (active)
same,AC50,[8],52.5 µM (active)
same,AC50,[4],41.1 µM (active)
same,outcome,[6],inactive
same,AC50,[12],35.2 µM (active)
same,AC50,[13],35.6 µM (active)
same,AC50,[14],35.9 µM (active)
same,AC50,[15],46.1 µM (active)
CCC(C)c1cc([N+](=O)[O-])cc([N+](=O)[O-])c1OC(=O)C=C(C)C (centres undefined),AC50,[16],26.5 µM (active)
same,outcome,[11],inactive
same,outcome,[18],inactive
same,outcome,[3],inactive
same,outcome,[8],inactive
same,outcome,[4],inactive
same,outcome,[5],inactive
same,outcome,[12],inactive
same,outcome,[13],inactive
same,AC50,[14],13.2 µM (active)
same,outcome,[15],inactive
CCC(C)(C)O,outcome,[11],inactive
same,outcome,[18],inactive
same,outcome,[3],inactive
same,outcome,[7],inactive
same,outcome,[10],inactive
COC(C)(C)CCC[C@H](C)C/C=C/C(C)=C/C(=O)OC(C)C,outcome,[19],inactive
same,outcome,[11],inactive
same,outcome,[1],inactive
same,outcome,[17],inactive
same,outcome,[8],inactive
same,outcome,[5],inactive
same,outcome,[6],inactive
same,outcome,[12],inactive
same,outcome,[13],inactive
same,outcome,[14],inactive
same,outcome,[15],inactive
same,AC50,[7],79.3 µM (active)
CNC(=O)Oc1cc(C)c(SC)c(C)c1,outcome,[16],inactive
same,outcome,[11],inactive
same,outcome,[2],inactive
same,outcome,[3],inactive
same,outcome,[8],inactive
same,outcome,[4],inactive
same,outcome,[9],inactive
same,AC50,[5],30.2 µM (active)
same,outcome,[6],inactive
same,outcome,[20],inactive
same,outcome,[10],inactive
Nc1ccccc1C(=O)Oc1ccc2ccccc2c1,AC50,[19],173 µM (active)
same,AC50,[16],26.1 µM (active)
same,outcome,[1],inactive
same,outcome,[17],inactive
same,outcome,[5],inactive
same,outcome,[6],inactive
same,outcome,[20],inactive
same,outcome,[13],inactive
same,outcome,[14],inactive
same,outcome,[15],inactive
same,AC50,[7],24.4 µM (active)
CCc1cc(C)cc(CC)c1-c1c(OC(=O)C(C)(C)C)n2n(c1=O)CCOCC2,outcome,[16],inactive
same,outcome,[1],inactive
same,outcome,[18],inactive
same,outcome,[3],inactive
same,outcome,[4],inactive
same,outcome,[9],inactive
same,outcome,[10],inactive
